Bioassay records deposited in PubChem by several laboratories.
HDAC3 inh = human HDAC3 inhibition. recombinant HDAC3, fluorogenic peptide/trypsin coupled, fluorescence. inhibition, % at 8.3 µM. actives 0.15% (n = 320,000); in the data active means inhibition above about 26%, passing the limit was not always enough
Target sequence (O15379 whole entry, looked up): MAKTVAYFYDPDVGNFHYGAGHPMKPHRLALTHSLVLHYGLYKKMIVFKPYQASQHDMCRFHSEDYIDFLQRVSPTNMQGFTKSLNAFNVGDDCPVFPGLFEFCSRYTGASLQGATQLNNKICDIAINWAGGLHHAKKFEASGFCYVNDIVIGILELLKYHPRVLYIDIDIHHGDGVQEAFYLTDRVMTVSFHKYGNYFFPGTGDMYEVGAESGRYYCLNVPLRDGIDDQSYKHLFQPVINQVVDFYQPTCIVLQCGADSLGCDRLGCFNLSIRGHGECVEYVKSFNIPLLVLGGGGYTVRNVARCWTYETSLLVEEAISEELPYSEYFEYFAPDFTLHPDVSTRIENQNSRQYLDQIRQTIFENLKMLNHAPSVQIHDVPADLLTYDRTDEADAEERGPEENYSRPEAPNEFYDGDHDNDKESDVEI
LANA-H2A inh = blocks KSHV LANA binding to histone H2A/H2B; Q9QR71; cell-free LANA-H2A/H2B peptide, fluorescence polarization; inhibition, % (concentration not given with the values); actives 0.6% (n = 320,000); in the data active means inhibition mostly above about 10%, no sharp cut-off; inactive means mostly below about 6.7%
CTSL1 counter = cathepsin L1 inhibition, PFM18AAP counter-screen; recombinant F. hepatica cathepsin L1, Z-Leu-Arg-MCA fluorescence; inhibition, % at 5.96 µM; actives 0.49% (n = 300,000); AID 1906;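 active means inhibition above the mean of all tested compounds plus 3 SD, set per screening campaign, cut at about 17% in these data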;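 further: 0% = plate median of test compound wells and 100% = 1 µM Z-Phe-Ala-diazomethylketone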
m5-HT2A agonist = activates the mouse 5-HT2A serotonin receptor; CHO-K1 mHTR2A beta-arrestin complementation, luminescence; percent of 30 µM serotonin response; activation, % at 7.6 µM; AID 624169; P35363; actives 0.66% (n = 360,000);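 active means activation above a run cutoff, the mean activation of all tested compounds plus 3 SD, cut at about 14% in these data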;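 further: 0% = plate median of compound wells and 100% = 30 µM serotonin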
MOR ag counter = OPRM1 agonism in mouse HTR2A counterscreen; shares compounds with m5-HT2A agonist; activation, % at 9.3 µM; AID 624380; U2OS OPRM1 beta-arrestin PathHunter, luminescence; DMSO 0%, DAMGO 9.3 µM 100%; actives 5.3% (n = 2,300);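 active means mean activation above the mean of DMSO-only wells plus 3 SD, cut at about 0.5% in these data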
HTR2A ag conf = mouse HTR2A agonism confirmed | actives 19% (n = 2,300) | activation, % at 7.6 µM | CHO-K1 PathHunter beta-arrestin recruitment, luminescence; DMSO 0%, 30 µM serotonin 100% | shares compounds with m5-HT2A agonist | AID 624381;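 active means mean activation across triplicates above the hit threshold derived in the original primary screen, cut at about 15% in these data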
Starred values were filed as active, the others as inactive. In the library only some 1.7% were active in any assay of this set; here they are far more common.

Screening OC(COc1ccc2cc(Br)ccc2c1)CN1CCN(c2ccccn2)CC1 (configuration not stated) returned HDAC3 inh 8, LANA-H2A inh -6, CTSL1 counter 1, m5-HT2A agonist 24*, MOR ag counter 0 and HTR2A ag conf 108*.
O=C(COC(=O)c1cnccn1)NCc1ccccc1Cl was read as m5-HT2A agonist -3.
For CC(=O)NC(Cc1ccc(C(C)C)cc1)C(=O)NC1CCN(C(=O)c2cccc(C)c2)CC1 (configuration not stated) the results were HDAC3 inh -4, LANA-H2A inh -1, CTSL1 counter -1 and m5-HT2A agonist 4.
For CCOc1ccc(CNC(=O)C2CCCN(S(=O)(=O)N3CC(C)CC(C)C3)C2)cc1OC (configuration not stated) the results were HDAC3 inh 2, LANA-H2A inh 9, CTSL1 counter 2 and m5-HT2A agonist 8.
For C[C@H](CO)N1C[C@H](C)[C@@H](CN(C)CC2CCCCC2)Oc2c(NS(=O)(=O)c3ccc(F)cc3)cccc2C1=O the results were HDAC3 inh 0, LANA-H2A inh 3 and m5-HT2A agonist -11.
Screening CC(COc1ccccc1)N1CCC(CO)(Cc2ccccc2)CC1 (configuration not stated) returned HDAC3 inh -3, LANA-H2A inh 0, CTSL1 counter -1, m5-HT2A agonist 29*, MOR ag counter 0 and HTR2A ag conf 73*.
For Cc1ccc(S(=O)(=O)N2CCCN(C(=O)c3ccc(-n4cccn4)cc3)CC2)cc1 the results were HDAC3 inh 0, LANA-H2A inh -4 and m5-HT2A agonist 1.
COc1cccc(OCC(O)CN2CCN(c3ccccn3)CC2)c1 (configuration not stated) was read as HDAC3 inh -5, LANA-H2A inh 5, CTSL1 counter -1, m5-HT2A agonist 33*, MOR ag counter -1 and HTR2A ag conf 84*.
For Cc1ccc2[nH]c(=O)c(CN(CCO)C(=O)N(C)C)cc2c1 the results were HDAC3 inh 2, LANA-H2A inh 7, CTSL1 counter 7, m5-HT2A agonist 22*, MOR ag counter -1 and HTR2A ag conf -5.
Screening CCOC(=O)C1CCCN(C(=O)c2cccc3ccccc23)C1 (configuration not stated) returned HDAC3 inh -2, LANA-H2A inh -8, CTSL1 counter -2, m5-HT2A agonist 17*, MOR ag counter 0 and HTR2A ag conf -3.
`CCOc1ccc(NC(=O)CSc2nnc(NC(=O)C3CC3)s2)cc1` gave HDAC3 inh 2, LANA-H2A inh -1, CTSL1 counter 2 and m5-HT2A agonist 13.
`O=C(O)c1ccc(S(=O)(=O)N2CCC3(CC2)CC(=O)c2ccccc2O3)cc1` gave HDAC3 inh -15, LANA-H2A inh -4, CTSL1 counter 6, m5-HT2A agonist 19*, MOR ag counter 0 and HTR2A ag conf 2.
For CC(C)C[C@H]1C(=O)N2CCC[C@H]2[C@]2(O)O[C@](NC(=O)[C@@H]3C=C4c5cccc6[nH]c(Br)c(c56)CC4N(C)C3)(C(C)C)C(=O)N12 (some centres not stated) the results were HDAC3 inh -2, LANA-H2A inh -7, CTSL1 counter -2, m5-HT2A agonist 41*, MOR ag counter 0 and HTR2A ag conf 127*.
Screening c1ccc(Nc2nc(Nc3ccccc3)nc(N3CCNCC3)n2)cc1 returned HDAC3 inh -3, LANA-H2A inh 0, CTSL1 counter 4, m5-HT2A agonist 20*, MOR ag counter 0 and HTR2A ag conf 11.
For CC(=O)Nc1ccc(SC[C@H](CC(C)C)N2CCN(CCc3ccccc3)CCC2=O)cc1 the results were HDAC3 inh 6, LANA-H2A inh 2, CTSL1 counter -3, m5-HT2A agonist 19*, MOR ag counter 0 and HTR2A ag conf 17*.
Screening CC(=O)c1ccc(N2CCN(C(=O)c3ccc(C(=O)c4ccccc4)cc3)CC2)cc1 returned m5-HT2A agonist -2.
Screening Cn1c(SCC(=O)NCC2CCCO2)nnc1-c1c[nH]c2ccccc12 (configuration not stated) returned HDAC3 inh 3, LANA-H2A inh -1, CTSL1 counter -3, m5-HT2A agonist 37*, MOR ag counter -1 and HTR2A ag conf -2.
`CC(C)[C@H](NC(=O)C1CC(=O)N(c2ccc3c(c2)OCCO3)C1)C(=O)NC1CCCC1` (some centres not stated) gave HDAC3 inh 0, LANA-H2A inh 1, CTSL1 counter -1, m5-HT2A agonist 22*, MOR ag counter -1 and HTR2A ag conf -3.
`Cc1ccc(N(C)S(=O)(=O)c2csc(C(N)=O)c2)cc1C` gave HDAC3 inh -2, LANA-H2A inh -7, CTSL1 counter 2, m5-HT2A agonist 15*, MOR ag counter 0 and HTR2A ag conf 2.
`COC(=O)C1CCN(CC(=O)Nc2ccc3c(c2)OCCO3)CC1` gave HDAC3 inh 4, LANA-H2A inh 0, m5-HT2A agonist 32*, MOR ag counter -1 and HTR2A ag conf 42*.
Screening Cc1cnc(N)nc1-c1ccccc1 returned m5-HT2A agonist 29*, MOR ag counter 0 and HTR2A ag conf -4.
For CCOC(=O)C1CCN(Cc2cnc(NC(=O)OC)s2)CC1 the results were HDAC3 inh -7, LANA-H2A inh 4, CTSL1 counter -1, m5-HT2A agonist 16*, MOR ag counter 0 and HTR2A ag conf 23*.
CN1OC[C@@H]2CN(Cc3cc(Cl)cc(Cl)c3)[C@H](c3cccc(Oc4ccccc4)c3)C[C@@H]21 was read as m5-HT2A agonist 15*, MOR ag counter -1 and HTR2A ag conf -3.
`O=C(NC1CC1)c1ccc(NS(=O)(=O)c2ccccc2)cc1` gave HDAC3 inh -3, LANA-H2A inh -2, CTSL1 counter 5 and m5-HT2A agonist -6.
Screening Cc1cc(C)c(NC(=O)CNC(=O)c2ccc3c(=O)n4c(nc3c2)CCC4)c(C)c1 returned HDAC3 inh -1, LANA-H2A inh 5 and m5-HT2A agonist -3.
For CCOc1ccc(C(=O)Nc2c3c(nn2-c2cccc(C)c2C)CS(=O)C3)cc1 (configuration not stated) the results were HDAC3 inh 2, LANA-H2A inh 3, CTSL1 counter -3, m5-HT2A agonist 17*, MOR ag counter 0 and HTR2A ag conf 2.
`CCN(CC1CCCO1)C(=O)c1cc(COc2cc(C)c(Cl)c(C)c2)on1` (configuration not stated) gave m5-HT2A agonist 3.
Screening COc1cc(NC(=O)c2ccc(F)cc2)c(OC)cc1Cl returned HDAC3 inh -7, LANA-H2A inh -2, CTSL1 counter 0 and m5-HT2A agonist 4.
`O=c1[nH]cnc2c1ncn2-c1ccc(N(CCO)CCO)cc1` gave m5-HT2A agonist 5.
`COc1ccc(CN2CCN(C(=O)c3cccs3)CC2)cc1` gave HDAC3 inh -7, LANA-H2A inh 2, CTSL1 counter -4, m5-HT2A agonist 29*, MOR ag counter 0 and HTR2A ag conf 50*.
